In PubChem BioAssay (NCATS):
Inconclusive results are not listed. Activity calls are given as the source filed them. The call rests on the fitted dose curve; in most records, active means well fitted curve in the direction sought with a large enough effect; inconclusive means small, poorly fitted or top-dose-only effect, or another doubt; inactive means no such curve, though single readings can be large; an effect the other way counts as inactive or inconclusive. Numbered stars: 1 amine (or outer) side, 2 acyl side, 3 side chain; on linkers, the order of the positions; unused ones are H or OH. Square brackets hold non-standard residues; d marks the D form. Peptide text beside a SMILES is read from it. X5 = O=C([C@@H](CC(O)CCl)O[*:1])[*:2]; X3 = CC(CC(O[*:1])C(=O)[*:2])C(=O)O; aIle = CC[C@@H](C)[C@H](N)C(=O)O; NMeV = CN[CH](C(=O)O)C(C)C; NMeA = CN[CH](C)C(=O)O; βAla = NCCC(=O)O

Experiments:
[1] = target: Cellular tumor antigen p53 (Homo sapiens) (UniProt P04637); assay: Primary qHTS for small molecule compounds that upregulate eGFP-tagged delta133p53alpha (in N-terminal) cells. (AID 2060322); settings: NCI-H358 eGFP-delta133p53alpha fluorescence, 24 h; activation: hits give high values;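 further: series mostly up to about 56 µM; 0% = DMSO vehicle and 100% = reference activator; nearly all actives have a fitted effect of over 75% in size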
Sequence of Cellular tumor antigen p53 (Homo sapiens) (P04637 whole entry, looked up): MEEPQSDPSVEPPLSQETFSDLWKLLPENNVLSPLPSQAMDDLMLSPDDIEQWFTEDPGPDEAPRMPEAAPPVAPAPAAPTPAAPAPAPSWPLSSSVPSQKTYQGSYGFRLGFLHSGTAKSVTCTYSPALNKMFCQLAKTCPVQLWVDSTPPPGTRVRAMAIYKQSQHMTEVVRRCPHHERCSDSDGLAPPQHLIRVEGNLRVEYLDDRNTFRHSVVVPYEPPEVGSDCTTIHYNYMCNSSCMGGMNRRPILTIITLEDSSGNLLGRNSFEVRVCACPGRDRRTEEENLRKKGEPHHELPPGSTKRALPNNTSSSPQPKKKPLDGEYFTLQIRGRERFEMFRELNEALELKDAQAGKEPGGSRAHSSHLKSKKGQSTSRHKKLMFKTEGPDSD
Method in brief: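 NCI-H358 cells pre-induced 24 h with 10 ng/ml doxycycline to express N-terminal eGFP-delta133p53alpha, then dosed 24 h at 37C without doxycycline; fixed, Hoechst-stained, GFP intensity by laser scanning cytometry, normalized to DMSO (0%) and 57.5 uM 5-azacytidine (100%).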

[2] = target: Aldehyde dehydrogenase, mitochondrial (Homo sapiens) (UniProt P05091); assay: qHTS for Inhibitors of the Aldehyde Dehydrogenase Family (ALDH2) Primary screen (AID 2061308);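 further: plate controls were vehicle for no effect and reference inhibitor for full effect; nearly all actives have a fitted effect of over 55% in size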
[3] = target: Retinaldehyde dehydrogenase 3 (Homo sapiens) (UniProt P47895); assay: qHTS for Inhibitors of the Aldehyde Dehydrogenase Family (ALDH1A3) Primary screen (AID 2061315);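 further: plate controls were DMSO vehicle for no effect and reference inhibitor for full effect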

Fc1cc(F)c2c(c1)[C@H]1C=CC[C@H]1C(c1cccnc1)N2 (some centres not stated)
inactive: activation [1] 2.39% | Potency [2] | Potency [3]

CCC(C)C1NC(=O)C2CCCN2C(=O)C(CC(C)C(=O)O)OC(=O)CCNC(=O)C(C)N(C)C(=O)C(C(C)C)N(C)C1=O (configuration not stated) (cyclo([X3]PI[NMeV][NMeA][βAla]); configuration not given here)
inactive: activation [1] -10.7% | Potency [2] | Potency [3]

CC(C)=C1CC[C@]23CO[C@H](C2)[C@@](O)(C(=O)O)CCC13 (some centres not stated)
inactive: activation [1] -4.58% | Potency [2] | Potency [3]

CC[C@@H](C)[C@@H]1NC(=O)[C@@H]2CCCN2C(=O)[C@@H](CC(O)CCl)OC(=O)CCNC(=O)[C@H](C)N(C)C(=O)[C@H](C(C)C)N(C)C1=O (some centres not stated) (cyclo([NMeA][βAla][X5]P[aIle][NMeV]))
inactive: activation [1] -10.7% | Potency [2] | Potency [3]

COC(=O)C1(C)CCC(=O)C2(C)c3c(O)cc(C(C)C)cc3C(O)C(OC(C)=O)C12 (configuration not stated)
inactive: activation [1] 22.9% | Potency [2] | Potency [3]

C[C@]12CC[C@H]3[C@@H]([C@H](O)CC4=CC(=O)CC[C@@]43C)[C@@H]1CC[C@@H]2O
inactive: activation [1] -2.33% | Potency [2] | Potency [3]

CN1C(=O)N(c2ccc(C#N)c(C(F)(F)F)c2)C(=O)[C@@]1(CO)c1ccccc1
inactive: activation [1] -3.67% | Potency [2] | Potency [3]

Clc1ccc([C@]23CNC[C@H]2C3)cc1Cl
inactive: activation [1] -21.7% | Potency [2] | Potency [3]

CC1=CC2(O)/C=C/C(C)(O)C(O)C(O)/C=C/C(=O)OC23C(=O)NC(CC(C)C)C3C1C (configuration not stated)
inactive: activation [1] 0.763% | Potency [2] | Potency [3]
